Experimental data as given in PubChem BioAssay (EPA / NIEHS).
Results filed as inconclusive are left out. Calls of active or inactive are those of the source. How the source made its calls: active means hit-call score of the fitted dose curve at least 0.9, where 1 is the maximum; inconclusive means response in the unintended direction; inactive means score below 0.9.

Target: Cellular tumor antigen p53 (Homo sapiens) (UniProt P04637)
Experiment: TOX21_p53_BLA_p3_ratio: Tox21 HCT-116 p53 Agonism Beta-lactamase Assay, Ratio, Phase 3 (AID 2283596)
Procedure, shortened: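 Cells were seeded at 4000/well, rested 5 h at 37C, then dosed with DMSO compound solutions (217-fold dilution) for 16 h. CCF4-AM substrate was loaded for 2 h at room temperature, and the 460/530 nm emission ratio was fitted for gain of signal versus DMSO.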

Cellular tumor antigen p53 (Homo sapiens), sequence (P04637 whole entry, looked up): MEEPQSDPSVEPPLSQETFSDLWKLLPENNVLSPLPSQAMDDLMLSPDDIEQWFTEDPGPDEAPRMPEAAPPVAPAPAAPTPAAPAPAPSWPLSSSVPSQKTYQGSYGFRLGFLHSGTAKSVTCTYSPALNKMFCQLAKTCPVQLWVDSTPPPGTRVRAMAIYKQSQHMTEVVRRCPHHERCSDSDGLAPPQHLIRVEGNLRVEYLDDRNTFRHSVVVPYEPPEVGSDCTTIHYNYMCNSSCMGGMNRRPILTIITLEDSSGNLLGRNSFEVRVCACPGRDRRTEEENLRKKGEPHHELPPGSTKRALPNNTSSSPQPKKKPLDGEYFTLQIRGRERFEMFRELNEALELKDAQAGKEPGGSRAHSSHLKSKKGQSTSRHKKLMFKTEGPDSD

SMILES	outcome
CO/N=C(\C(=O)N[C@@H]1C(=O)N2C(C(=O)O)=C(CSc3nc(C)c(CC(=O)O)s3)CS[C@H]12)c1csc(N)n1	inactive
N[C@H](C(=O)O)[C@@H](O)c1ccc(O)c(O)c1	inactive
CCN(CCCc1ccccc1)CCCc1ccccc1	inactive
O=[N+]([O-])c1cc(Cl)c(Cl)c(Cl)c1Cl	inactive
CN(C)c1ccc(SC#N)cc1	inactive
C=COCCCCO	inactive
O=C(c1ccc(F)cc1)C1CCN(CCn2c(=S)[nH]c3ccccc3c2=O)CC1	inactive
C[n+]1ccn(Cc2ccccc2)c1	inactive
O=C(CCN1CCN(CCO)CC1)N1c2ccccc2Sc2ccc(C(F)(F)F)cc21	inactive
CCN(CC)CCNC(=O)c1cc(S(C)(=O)=O)ccc1OC	inactive
COc1ccc(-c2cc(C(F)F)nn2-c2ccc(S(N)(=O)=O)cc2)cc1F	inactive
CC=C(Cl)Cl	inactive
O=C1CCCc2ccccc21	inactive
CN1CCN(C2=Nc3cc(F)ccc3Cc3ccccc32)CC1	inactive
C/C(=C\C(=O)OCCCCCCCCC(=O)O)C[C@@H]1OC[C@H](C[C@@H]2O[C@H]2[C@@H](C)[C@H](C)O)[C@@H](O)[C@H]1O	inactive
C[N+](C)(C)CC(O)CCl (stereo not drawn)	inactive
NS(=O)(=O)c1ccccc1Cl	inactive
O=C1CCN(c2ccccc2)N1	inactive
CC(C)(O/N=C(\C(=O)N[C@@H]1C(=O)N2C(C(=O)[O-])=C(C[n+]3ccccc3)CS[C@H]12)c1csc(N)n1)C(=O)O	inactive
OCc1c2ccccc2cc2ccccc12	inactive

SMILES	outcome
Nc1nc2c(ncn2COC(CO)CO)c(=O)[nH]1	inactive
CC(=O)c1ccc2ccc3ccccc3c2c1	inactive
Cc1nc2ccccc2s1	inactive
Nc1ccc(C(=O)O)c(O)c1	inactive
CCCCOC(=O)C(=O)Nc1cccc(-c2nn[nH]n2)c1	inactive
Cc1ccccc1C(=O)O	inactive
O=C(O)C(O)[C@H](O)[C@@H](O)[C@H](O)[C@H](O)CO (stereo partly drawn)	inactive
Cn1nnnc1SCC1=C(C(=O)O)N2C(=O)[C@@H](NC(=O)[C@H](O)c3ccccc3)[C@H]2SC1	inactive
Nc1nc(N)c(-c2ccccc2)s1	inactive
CCCCOCCCC	inactive
CC(C)(O)c1ccccc1	inactive
C[N+]1(C)CCN(CC(O)(c2ccccc2)C2CCCCC2)CC1 (stereo not drawn)	inactive
CNC[C@@H]1CC[C@@H](N)[C@@H](O[C@H]2[C@H](O)[C@@H](O[C@H]3OC[C@](C)(O)[C@H](NC)[C@H]3O)[C@H](N)C[C@@H]2N)O1	inactive
Cc1cc(C)cc([N+](=O)[O-])c1	inactive
CNC1(C)C2CCC(C2)C1(C)C (stereo not drawn)	inactive
O=C(O)[C@H]1/C(=C/CO)O[C@@H]2CC(=O)N21	inactive
CN1CCN(C2=Nc3ccccc3Oc3ccc(Cl)cc32)CC1	inactive
N=C(N)c1ccc(C=Cc2ccc(C(=N)N)cc2O)cc1	inactive
CC#CCC(C)[C@H](O)/C=C/[C@@H]1[C@H]2C/C(=C/CCCC(=O)O)C[C@H]2C[C@H]1O (stereo partly drawn)	inactive

System: not listed separately
Experiment: TOX21_p53_BLA_p4_viability: Viability Assessment in the Tox21 HCT-116 p53 Agonism Beta-lactamase Assay, Phase 4 (AID 2283597);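 further: hits lower the luminescence signal meaning cytotoxicity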
Procedure, shortened: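 Cytotoxicity was inferred from loss of CellTiter-Glo luminescence. HCT116 cells had been dosed with compounds after 5 h plating, incubated 16 h at 37C and 5% CO2, and exposed to the CCF4-AM substrate for 2 h.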

SMILES	outcome
CO/N=C(\C(=O)N[C@@H]1C(=O)N2C(C(=O)O)=C(CSc3nc(C)c(CC(=O)O)s3)CS[C@H]12)c1csc(N)n1	inactive
N[C@H](C(=O)O)[C@@H](O)c1ccc(O)c(O)c1	inactive
CCN(CCCc1ccccc1)CCCc1ccccc1	inactive
O=[N+]([O-])c1cc(Cl)c(Cl)c(Cl)c1Cl	inactive
CN(C)c1ccc(SC#N)cc1	inactive
C=COCCCCO	inactive
O=C(c1ccc(F)cc1)C1CCN(CCn2c(=S)[nH]c3ccccc3c2=O)CC1	inactive
C[n+]1ccn(Cc2ccccc2)c1	inactive
O=C(CCN1CCN(CCO)CC1)N1c2ccccc2Sc2ccc(C(F)(F)F)cc21	inactive
CCN(CC)CCNC(=O)c1cc(S(C)(=O)=O)ccc1OC	inactive
COc1ccc(-c2cc(C(F)F)nn2-c2ccc(S(N)(=O)=O)cc2)cc1F	inactive
CC=C(Cl)Cl	inactive
O=C1CCCc2ccccc21	inactive
CN1CCN(C2=Nc3cc(F)ccc3Cc3ccccc32)CC1	inactive
C/C(=C\C(=O)OCCCCCCCCC(=O)O)C[C@@H]1OC[C@H](C[C@@H]2O[C@H]2[C@@H](C)[C@H](C)O)[C@@H](O)[C@H]1O	inactive
C[N+](C)(C)CC(O)CCl (stereo not drawn)	inactive
NS(=O)(=O)c1ccccc1Cl	inactive
O=C1CCN(c2ccccc2)N1	inactive
CC(C)(O/N=C(\C(=O)N[C@@H]1C(=O)N2C(C(=O)[O-])=C(C[n+]3ccccc3)CS[C@H]12)c1csc(N)n1)C(=O)O	inactive
OCc1c2ccccc2cc2ccccc12	inactive

SMILES	outcome
Nc1nc2c(ncn2COC(CO)CO)c(=O)[nH]1	inactive
CC(=O)c1ccc2ccc3ccccc3c2c1	inactive
Cc1nc2ccccc2s1	inactive
Nc1ccc(C(=O)O)c(O)c1	inactive
CCCCOC(=O)C(=O)Nc1cccc(-c2nn[nH]n2)c1	inactive
Cc1ccccc1C(=O)O	inactive
O=C(O)C(O)[C@H](O)[C@@H](O)[C@H](O)[C@H](O)CO (stereo partly drawn)	inactive
Cn1nnnc1SCC1=C(C(=O)O)N2C(=O)[C@@H](NC(=O)[C@H](O)c3ccccc3)[C@H]2SC1	inactive
Nc1nc(N)c(-c2ccccc2)s1	inactive
CCCCOCCCC	inactive
CC(C)(O)c1ccccc1	inactive
C[N+]1(C)CCN(CC(O)(c2ccccc2)C2CCCCC2)CC1 (stereo not drawn)	inactive
CNC[C@@H]1CC[C@@H](N)[C@@H](O[C@H]2[C@H](O)[C@@H](O[C@H]3OC[C@](C)(O)[C@H](NC)[C@H]3O)[C@H](N)C[C@@H]2N)O1	inactive
Cc1cc(C)cc([N+](=O)[O-])c1	inactive
CNC1(C)C2CCC(C2)C1(C)C (stereo not drawn)	inactive
O=C(O)[C@H]1/C(=C/CO)O[C@@H]2CC(=O)N21	inactive
CN1CCN(C2=Nc3ccccc3Oc3ccc(Cl)cc32)CC1	inactive
N=C(N)c1ccc(C=Cc2ccc(C(=N)N)cc2O)cc1	inactive
CC#CCC(C)[C@H](O)/C=C/[C@@H]1[C@H]2C/C(=C/CCCC(=O)O)C[C@H]2C[C@H]1O (stereo partly drawn)	inactive
